Source: the supplement of paper PMC6555819

Key:
Assay in all cases: PBM binding z-score (relative to random genomic background probes); higher = stronger binding; sequences stand for … in GC…GCGATTGACAGCGTAGAATGAAGG
[1] = system: FXR:RXRa (NR concentration 270 nM, RXRa partner concentration 90 nM)
Summary of the method: (§1)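 Binding buffer was PBS pH 7.4 with 2% milk, 0.02% Triton X-100, 1 mM DTT, 0.2 mg/mL BSA and 0.4 mg/ml salmon testes DNA. In it, ligand-free nuclear receptor dimers were incubated 1 h on custom Agilent 4×180K protein-binding microarrays carrying double-stranded probes. Antibodies against each partner (one per run) detected binding, and z-scores were calculated against random background probes after regression normalization of scanned fluorescence.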

[2] = system: LXRa:RXRa (NR concentration 270 nM, RXRa partner concentration 90 nM)
Summary of the method: as §1

[3] = system: LXRa homodimer (NR concentration 270 nM)
Summary of the method: as §1

[4] = system: LXRb:RXRa (NR concentration 270 nM, RXRa partner concentration 90 nM)
Summary of the method: as §1

[5] = system: LXRb homodimer (NR concentration 270 nM)
Summary of the method: as §1

[6] = system: PPARa:RXRa (NR concentration 270 nM, RXRa partner concentration 90 nM)
Summary of the method: as §1

[7] = system: PPARg:RXRa (NR concentration 180 nM, RXRa partner concentration 90 nM)
Summary of the method: as §1

[8] = system: PPARg:RXRa 270nM:90nM, anti-RXR (NR concentration 270 nM, RXRa partner concentration 90 nM)
Summary of the method: as §1

[9] = system: PPARg:RXRa 30nM:10nM, anti-RXR (NR concentration 30 nM, RXRa partner concentration 10 nM)
Summary of the method: as §1

[10] = system: PPARg:RXRa 90nM:30nM, anti-RXR (NR concentration 90 nM, RXRa partner concentration 30 nM)
Summary of the method: as §1

Sequence	PBM binding z-score [1]	PBM binding z-score [2]	PBM binding z-score [3]	PBM binding z-score [4]	PBM binding z-score [5]	PBM binding z-score [6]	PBM binding z-score [7]	PBM binding z-score [8]	PBM binding z-score [9]	PBM binding z-score [10]
AGCACGAGGGCACGCTGAGTTGATAGCAGAGTAG	0.941	0.602	-0.669	0.23	-1.28	1.61	1.22	0.752	-0.187	0.162
CGAACTAGGTCAAGGACAGTGGATCTCCGCACGC	3.06	1.85	-0.0741	1.23	-0.565	4.31	6.9	6.1	3.35	5.72
TCTTGTAGTTCAAAGGTTAAGAAAGCCGAAGCCT	4.09	4.39	1.23	3.51	0.628	5.16	7.14	7.29	7.28	7.39
CGAACGAGAGCATGAGTTGATAGCAAATGCCGAT	-0.453	-0.53	-0.103	-0.828	-0.953	-0.357	0.777	0.133	-0.214	-0.282
ACTATTAGTTGACTTAGGGCAACAGATACGACGC	0.0788	0.0659	0.494	0.0147	0.162	-0.0178	0.94	0.32	0.494	0.163
AATACAGGGTCATCGTAGGCCATAGTACGCACAG	7.3	6.74	3.23	4.97	1.39	6.02	6.89	6.05	2.98	4.83
CCGACTGGGGCATAAGGTTAACATAAGCCAGCCC	0.54	1.08	-0.335	0.945	-1.21	2.22	2.6	3.42	1.27	2.84
CGTCCAAGCTCAGAGAGGTCAGTGAATGCCGAGT	1.33	1.41	0.781	1.52	-0.498	2.19	-0.188	0.558	-0.581	-0.0568
GATACAGGGTCAGCTAGAGGCCAGGGTATGGAAA	4.42	2.81	-0.258	2.46	-0.476	4.43	3.61	3.44	0.426	2.14
ATACCGAGGTGATCGTGAGGTCGTTGATACTAAC	1.95	1.69	0.52	1.59	-0.183	1.83	0.57	0.574	-0.146	0.356
TCATATAGGTATACAGGTGAAAGTCCGTAAGTTA	1.01	1.13	0.26	1.2	0.257	1.9	2.4	3.24	3.8	3.58
CCGACTGGGGCAAGGTTACCAAAACGCACAGCCA	0.221	0.494	-0.00504	0.617	-1.39	2.07	2.78	3.62	1.01	2.6
CCTTACGGGTCACTCCAGCTTATAGCATCGGAGT	4.62	3.14	-0.000472	2.66	0.0792	4.46	2.98	3.49	0.864	2.44
TCATATAGGTAAAGGTGACAGTCGAACGATATGA	0.847	1.04	0.0349	0.847	-0.211	2.88	3.72	4.32	4.16	4.4
ACTATTAGTTGAAACGAGGGCAACCGATAGGTTG	1.41	0.609	0.126	0.482	0.184	1.14	0.901	0.84	0.292	0.528
TAGCCTACGTCATTCAGGGGCCAGTATAGAAAGC	-0.632	-0.447	-0.497	0.157	-0.0304	-0.0175	0.374	-0.279	-0.505	-0.468
TCAGACAGGTGAAGATAACTCAGGTACGCAGTCG	0.856	0.897	0.162	1.04	-0.112	1.39	1.09	2.31	3.92	2.92
ATATGTAGGTTATCGGGTCATTCGGTTTGCGCAT	3.2	3.11	1.78	2.85	1.02	4.68	6.96	5.9	3.48	6.13
TCTTGTAGATCAGCAGGTTAAGTAAGCTGGCCAA	0.169	0.366	-0.23	0.424	-0.524	0.865	-0.624	1.25	2.73	2.04
TCATATAGGTAAATGCTAGGTGAAAGCCCGATCT	0.778	0.754	0.00437	0.675	-0.102	1.4	0.799	2.27	3.75	3.05
TTACCAAGGTGAGCTGCGGTCGTTGATCCAACTC	0.391	0.351	-0.281	-0.0836	-1.32	0.597	-0.444	-0.0826	-0.536	-0.439
GCTGCTAGGTGAGGTTGGTCAGCTAACGGGTACG	-0.483	-0.442	-0.661	-0.672	-0.761	-0.326	-0.331	-0.69	-1.04	-0.961
TCTCGCAGGCCAGAGGGTCACTCAAGAGGTACGG	1.04	1.1	-0.517	1.02	-1.09	2.32	0.92	1.95	2.05	1.91
TCTGCTCGGTCAACGATGGTCAGCTAATCTGCTA	0.568	0.372	-0.251	-0.449	-0.425	0.275	-0.279	0.898	1.25	1.09
